Abeta yeast res: restores growth of yeast expressing A-beta42 peptide | Potency, µM (top dose mostly 46.1 µM), actives largely listed as activators | 410,000 tested, 0.063% active | yeast expressing A-beta42, growth rescue, OD600, 48 h; response scale: 0% DMSO, 100% iron-clioquinol control; also: nearly all actives have a fitted effect of over 55% in size
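Yeast A-beta toxicity model in growth medium with pinned compounds, 48 h at 30 C; growth read as absorbance at 600 nm. Normalized to FeCl3/clioquinol equimolar mix (positive) and DMSO (negative).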
FUS yeast rescue: suppressors of FUS proteinopathy in yeast. Potency, µM (top dose mostly 76.6 µM), actives largely listed as activators. 390,000 tested, 0.24% active. S. cerevisiae FUS-expressing, growth rescue, OD600, 24 h;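 also: plate controls were DMSO vehicle for no effect and reference control for full effect; nearly all actives have a fitted effect of over 55% in size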
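S. cerevisiae expressing FUS from galactose induction served as the toxicity model. Growth after 24hr at 30C, read as absorbance at 600 nm, indicates suppression of toxicity; compounds dosed at several concentrations.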
aSyn rescue: alpha-synuclein toxicity inhibition in yeast. Yeast expressing alpha-synuclein, growth rescue, BacTiter-Glo, 24 h. Potency, µM (doses to about 46.1 µM), for inactives: at the highest dose growth rescue (activation), usual class: activators. 370,000 tested, 0.14% active; also: % of control where 0% means no effect; nearly all actives have a fitted effect of over 65% in size
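Screening used galactose-induced yeast with toxic alpha-synuclein levels, exposed to compound for 24 hr at 30 deg C. Cell growth, read with BacTiter-Glo luminescence, gave the measured signal.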
TDP43 rescue: rescues yeast growth from TDP-43 toxicity. AID 652104. Potency, µM (doses to about 46.1 µM), for the others: at the top dose growth rescue (activation), most hits filed as activators. 410,000 tested, 1.8% active. TDP-43 expressing yeast growth rescue, BacTiter-Glo, 24 h; also: % of control where 0% means no effect; nearly all actives have a fitted effect of over 50% in size
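Yeast expressing TDP-43 (pregrown in raffinose, seeded at OD600=0.02 in galactose medium) exposed to compounds 24 hr at 30 deg C. Growth read by BacTiter-Glo luminescence; rescue of toxicity appears as increased signal.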
Mito fusion act: inhibitors of mitochondrial division or activators of mitochondrial fusion | S. cerevisiae fusion-defective mutant growth rescue, CellTiterGlo 48 h | Potency, µM (doses to about 46.1 µM), for the others: top-dose growth rescue (activation), most hits filed as activators | 320,000 tested, 0.23% active | AID 485298; also: % of control where 0% means no effect; nearly all actives have a fitted effect of over 45% in size
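S. cerevisiae fusion-defective temperature-sensitive mutants (e.g. fzo1-1, mgm1-5) grown 48 h at 37C in YPEG (ethanol/glycerol non-fermentable) medium with 23 nl compound per well; growth rescue read as CellTiterGlo luminescence.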
Active calls of the source: *; i = inactive; ? = inconclusive; . = no result given; [ ] = dose if it differs, or a comment. Sampled rows, rich in hits. Any-hit rate of the full collection: about 2.2%. Calls follow the shape of the dose curve; as a rule, active = well fitted curve in the direction sought with a large enough effect; inconclusive = small, poorly fitted or top-dose-only effect, or another doubt; inactive = no such curve, though single readings can be large; an effect the other way counts as inactive or inconclusive. Potency is read from the fitted curve at half-maximal effect.

SMILES	Abeta yeast res	FUS yeast rescue	aSyn rescue	TDP43 rescue	Mito fusion act
COc1cccc(CC(=O)Nc2ccc3nc(Nc4cccc(C(F)(F)F)c4)cc(C)c3c2)c1	i	i	.	28%	.
COc1ccccc1CN1CC(C(=O)NCCCc2ccc(F)cc2)CCC1=O (stereo not given)	i	16µM*	-2%	-4%	29%
O=C(CSc1nncs1)NCc1ccc2c(c1)OCO2	i	i	-1%	13µM*	-6%
O=c1[nH]c2ccccc2c2nc3ccccn3c12	i	i	?	22µM*	4%
N/C(=N\OC(=O)CC1CCCCC1)c1ccccn1	i	i	4%	16µM*	-2%
O=C(/C=C/c1ccc2c(c1)OCCO2)c1ccccc1	i	i	-3%	16µM*	-12%
O=c1cc(CNc2ccc(Br)cc2)nc2sccn12	i	.	?	20µM*	6%
Fc1c(F)c(F)c(N/N=C/c2c[nH]c3ccccc23)c(F)c1F	i	i	-37%	?	-2%
COC(=O)N1C(=O)[C@](c2ccccc2)(C2CCCC2)N1C(=O)OC	i	i	2%	14µM*	-1%
COc1ccc(OC)c(CCNC(=O)C2=C(C)C(=O)OC23CCC(C)CC3)c1 (stereo not given)	i	i	.	22%	.
COc1cccc(C(NC(C)=O)c2nc(-c3ccc4ccccc4c3)cs2)c1 (stereo not given)	i	?	?	?	.
Cc1ccc(CNC(=O)O[C@H]2CC[C@@]34CCCN3C(=O)CCC[C@H]4C2)cc1	.	i	.	.	.
COc1ccccc1CCC[C@H](CCS(=O)(=O)C(C)C)CC1CCCCC1	.	i	.	.	.
CCOC(=O)c1cc(-c2ccccc2)n(CCC(=O)NCCc2cccc(C)c2)c1C	i	?	.	?	.
CC(C)NC(=O)CCCOc1ccc(Cl)cc1Cl	i	i	12%	-17%	-2%
O=C(NC1CCCC1)C(c1ccncc1)N(CCCN1CCOCC1)C(=O)c1ccc(-c2ccccc2)[nH]1 (stereo not given)	i	i	1%	-7%	1%
Clc1nc(Cl)nc(NCCC2=CCCCC2)n1	i	i	3%	10µM*	11%
COc1cc(C(=O)N2CCN(CCc3ccccn3)CC2)cc(OC)c1OC	i	i	.	14%	.
CCc1ccc(C(=O)c2cn(CC(=O)Nc3ccc(OC)c(OC)c3)c3ccc(C)cc3c2=O)cc1	i	i	.	21%	.
S=C1NCN(Cc2ccco2)CN1CCc1ccccc1	14µM*	i	3%	?	-4%
O=C(C1CCN(S(=O)(=O)c2ccccc2F)CC1)N1CCc2ccccc21	i	i	15%	13µM*	8%
CCN(C[C@@H]1[C@@H](c2ccccc2)[C@H](CO)N1S(C)(=O)=O)C(=O)C1CCC1	.	i	.	.	.
O=C(Nc1ccc(F)c(F)c1)c1cc(S(=O)(=O)NC2CCCC2)ccc1F	i	i	.	2%	.
Cc1cccc(OCC(=O)N2CCN(c3nnc(-c4ccccc4)c4ccccc34)CC2)c1	?	i	2%	25µM*	?
O=C(COc1ccccc1C(=O)Nc1ccccc1)NCCCCc1ccccc1	.	.	-6%	.	.
SMILES	Abeta yeast res	FUS yeast rescue	aSyn rescue	TDP43 rescue	Mito fusion act
COc1cc(F)ccc1-c1csc(C(O)c2ccccc2)n1 (stereo not given)	i	?	21%	35µM*	.
CCOC(=O)[C@@]12CN(C(=O)OC(C)(C)C)CC=C1N(Cc1ccc(OC)cc1)C(=O)[C@H]2CC(=O)NCCCN1CCCC1=O	.	i	.	.	.
Cc1oc(-c2cccc(Br)c2)nc1Cn1c(SCc2cccc(F)c2)nc2cccnc21	?	i	.	28µM*	.
O=C(COC(=O)CCCN1C(=O)c2ccccc2C1=O)Nc1cc(Cl)cc(Cl)c1	i	i	14%	15%	-2%
O=c1oc2cc(O)ccc2cc1-c1ccccc1	.	i	8%	16µM*	20%
CCOc1cc(-c2noc(N)c2C(=O)OC)cc(OCC)c1OCC	i	.	-11%	10%	3%
Cc1ccc(Cl)cc1N1CCN(C(=O)c2ccc(CS(=O)Cc3ccc(Cl)cc3)o2)CC1 (stereo not given)	i	?	?	20µM*	-23%
CCCCOc1ccc(C(=O)NCCS(=O)(=O)N2CCN(c3ccccc3OC)CC2)cc1	?	?	.	13µM*	.
Cc1cccc(Sc2ccc([N+](=O)[O-])cn2)c1	i	i	1%	11µM*	13%
COc1ccc(OC)c(NC(=O)c2csc(Cl)c2OC)c1	i	?	6%	20µM*	10µM*
CC(C)N(C(=O)[C@H]1C[C@H](CC(=O)NCc2ccco2)C(=O)N2CCc3c([nH]c4cc(-c5ccco5)ccc34)[C@]12C)C(C)C	i	?	?	13µM*	.
CCc1ccccc1-n1c(C)nc2cc(C(=O)NCCc3ccc(Cl)cc3)ccc21	i	?	.	32µM*	.
COc1ccc(Cn2c(CO)cnc2SCC(=O)NCc2ccco2)cc1	i	i	-2%	11%	.
CN(C)c1nc(OCCNC(=O)Nc2ccc(Cl)cc2)nc(N(C)C)n1	i	i	1%	-9%	0%
COc1ccc(-c2cc(-c3cc(OC)ccc3O)[nH]n2)cc1	i	i	6%	25µM*	5%
NC(=O)[C@@H]1CC2(CC(c3cccc(NC(=O)COc4ccc(Cl)cc4)c3)=NO2)CN1C(=O)c1ccccc1 (stereo not given in full)	i	i	10%	5%	21%
Clc1nnc(NC2CCCCC2)c(Cl)c1Cl	i	i	?	22µM*	.
COc1cc(C)c(S(=O)(=O)NCc2ccc3c(c2)OCO3)cc1C	i	i	?	16µM*	1%
COc1ccc(-n2cc(-c3ccccc3)[nH]c2=S)c(OC)c1	i	i	1%	5%	-33%
NS(=O)(=O)c1ccc(CCNC(=O)CSc2ncnc3ccccc23)cc1	i	i	0%	-9%[0.397 µM]	8%
COc1ccc(OC)c(NC(=O)CSc2nc3ccccc3c(=O)n2CCC(=O)NC2CCCCC2)c1	i	i	.	11%	.
COC(=O)[C@]12C[C@H](CC(=O)N3CCN(C(=O)c4ccco4)CC3)C(=O)N(Cc3cccc4ccccc34)C1=C[C@H](C1CCCC1)O[C@@H]2C	.	16µM*	.	.	.
Cc1ccc2c(c1)N(C(=O)CCC(=O)NCc1ccccc1)CC(C)O2 (stereo not given)	i	i	0%	0%	0%
Cc1cccn2cc(-c3cccc(S(=O)(=O)N4CC(C)OC(C)C4)c3)nc12 (stereo not given)	i	i	-6%	7%	-17%

Assay outcomes as filed in PubChem BioAssay.
